What all share (set-up): species or system human, MV4-11 + K-562 + COLO205 + SK-N-BE2 + OVCAR-8
The subject of one assay is MAPK14. To be noted: read-out: apparent Kd; compound concentrations:100 nM and 1000 nM (sheet 'Samples'); n = 1.
The subject of another assay is MAPKAPK2. To be noted: read-out: apparent Kd; compound concentrations:100 nM and 1000 nM (sheet 'Samples'); n = 1.
In a further assay the test system is PIP4K2C. To be noted: read-out: apparent Kd; compound concentrations:100 nM and 1000 nM (sheet 'Samples'); n = 1.
The test system of the next assay is PKN3. To be noted: read-out: apparent Kd; compound concentrations:100 nM and 1000 nM (sheet 'Samples'); n = 1.
The next assay concerns SLK. To be noted: read-out: apparent Kd; compound concentrations:100 nM and 1000 nM (sheet 'Samples'); n = 1.
In the next assay the test system is STK10. To be noted: read-out: apparent Kd; compound concentrations:100 nM and 1000 nM (sheet 'Samples'); n = 1.
The test system of another assay is TESK2. To be noted: read-out: apparent Kd; compound concentrations:100 nM and 1000 nM (sheet 'Samples'); n = 1.
A further assay has as its system ADCK3. To be noted: read-out: apparent Kd, compound concentrations: 100 nM and 1000 nM (sheet 'Samples'), n = 1.
A further assay has as its system AKT1. To be noted: read-out: apparent Kd; compound concentrations: 100 nM and 1000 nM (sheet 'Samples'), CATDS: 7.0300825665370006E-2; n = 1.
In a further assay the test system is AKT2. To be noted: read-out: apparent Kd, compound concentrations: 100 nM and 1000 nM (sheet 'Samples'), n = 1.
The subject of another assay is AKT3. To be noted: read-out: apparent Kd; compound concentrations: 100 nM and 1000 nM (sheet 'Samples'), CATDS: 7.9002074728764499E-2; n = 1.
Another assay relates to CAMK4. To be noted: read-out: apparent Kd, compound concentrations: 100 nM and 1000 nM (sheet 'Samples'), n = 1.
The test system of the next assay is CSNK1A1. To be noted: read-out: apparent Kd; compound concentrations: 100 nM and 1000 nM (sheet 'Samples'), CATDS: 6.8994714696940407E-2; n = 1.
The test system of a further assay is MAP2K1. To be noted: read-out: apparent Kd, compound concentrations: 100 nM and 1000 nM (sheet 'Samples'), n = 1.
Another assay deals with MAP2K2. To be noted: read-out: apparent Kd, compound concentrations: 100 nM and 1000 nM (sheet 'Samples'), n = 1.
For a further assay, the system named is MAPK9. To be noted: read-out: apparent Kd; compound concentrations: 100 nM and 1000 nM (sheet 'Samples'), CATDS: 6.4176537599483302E-2; n = 1.
The next assay deals with NQO1. To be noted: read-out: apparent Kd, compound concentrations: 100 nM and 1000 nM (sheet 'Samples'), n = 1.
The next assay relates to PIM2. To be noted: read-out: apparent Kd; compound concentrations: 100 nM and 1000 nM (sheet 'Samples'), CATDS: 7.6487231298609404E-2; n = 1.
For a further assay, the system named is PYGL. To be noted: read-out: apparent Kd; compound concentrations: 100 nM and 1000 nM (sheet 'Samples'), CATDS: 6.9677029727435405E-2; n = 1.
The test system of a further assay is RIOK2. To be noted: read-out: apparent Kd, compound concentrations: 100 nM and 1000 nM (sheet 'Samples'), n = 1.
The next assay deals with SMC4. To be noted: read-out: apparent Kd; compound concentrations: 100 nM and 1000 nM (sheet 'Samples'), CATDS: 6.4174106680799994E-2; n = 1.
Another assay concerns ATM. To be noted: read-out: apparent Kd, compound concentrations: 100 nM and 1000 nM (sheet 'Samples'), n = 1.
Another assay deals with ADCK1. To be noted: read-out: apparent Kd; compound concentrations: 100 nM and 1000 nM (sheet 'Samples'), CATDS: 8.5431360664487602E-2; n = 1.
A further assay deals with CDC42BPG. To be noted: read-out: apparent Kd; compound concentrations: 100 nM and 1000 nM (sheet 'Samples'), CATDS: 7.3873319351317801E-2; n = 1.
For the next assay, the system named is CDKL5. To be noted: read-out: apparent Kd, compound concentrations: 100 nM and 1000 nM (sheet 'Samples'), n = 1.
The subject of the next assay is CLK1. To be noted: read-out: apparent Kd; compound concentrations: 100 nM and 1000 nM (sheet 'Samples'), CATDS: 0.10181470937503199; n = 1.
The test system of the next assay is CLK2. To be noted: read-out: apparent Kd; compound concentrations: 100 nM and 1000 nM (sheet 'Samples'), CATDS: 0.42234286586488101; n = 1.
The test system of the next assay is CLK4. To be noted: read-out: apparent Kd; compound concentrations: 100 nM and 1000 nM (sheet 'Samples'), CATDS: 0.12045713212899201; n = 1.
The test system of a further assay is PIK3CD. To be noted: read-out: apparent Kd; compound concentrations: 100 nM and 1000 nM (sheet 'Samples'), CATDS: 0.16747258598029099; n = 1.
Another assay deals with PRKAG2. To be noted: read-out: apparent Kd; compound concentrations: 100 nM and 1000 nM (sheet 'Samples'), CATDS: 7.6138264702913502E-2; n = 1.
The subject of another assay is CDK6. To be noted: read-out: apparent Kd; compound concentrations: 100 nM and 1000 nM (sheet 'Samples'), CATDS: 7.4930063387868798E-2; n = 1.
Another assay relates to CSNK1E. To be noted: read-out: apparent Kd; compound concentrations: 100 nM and 1000 nM (sheet 'Samples'), CATDS: 6.4509222244259798E-2; n = 1.
Another assay relates to CSNK2A1;CSNK2A3. To be noted: read-out: apparent Kd; compound concentrations: 100 nM and 1000 nM (sheet 'Samples'), CATDS: 6.2096943354302901E-2; n = 1.
The test system of another assay is NNT. To be noted: read-out: apparent Kd; compound concentrations: 100 nM and 1000 nM (sheet 'Samples'), CATDS: 7.4633464586539203E-2; n = 1.

Read-outs that look alike come from different tables or passages of the source.

As to `Nc1nc(-c2cccc(Cl)c2)c(-c2ccc3ncccc3n2)s1` [GW780159X], the potency estimated from few doses with MAPK14 was 1440 nM; with MAPKAPK2, 1000 nM.

`O=C(c1ccc(-c2cc(-c3c[nH]nc3-c3ccccn3)ccn2)cc1)N1CCCC1` [GW792479X]: the potency estimated from few doses in the assay on PIP4K2C was 1650 nM.

On to `COc1ccc2nc(-c3cccc(C)n3)nc(Nc3ccncc3)c2c1` [GSK204919_KCGS], for which the potency estimated from few doses with PKN3 was 647 nM.

`COc1ccc2cc(-c3c(-c4ccncc4)nc(-c4ccc(S(C)=O)cc4C)n3C)ccc2c1` (stereo not drawn) [SB-630812]: the potency estimated from few doses is 2250 nM with SLK and 1990 nM in the assay on STK10.

`Cl.c1ccc(-c2n[nH]cc2-c2ccnc(-c3ccc(CN4CCOCC4)cc3)c2)nc1` [GW776245A]: in the assay with TESK2, the potency estimated from few doses was 1580 nM.

As to `O=C(NC1CCN(c2ccnc(Nc3ccc(F)cc3)n2)C1)c1cc2ccccc2s1` (stereo not drawn) [GSK1379716A], the potency estimated from few doses was 1140 nM in the assay with ADCK3 (CATDS: 8.9568558281788502E-2); 1780 nM with AKT1; 1740 nM with AKT2 (CATDS: 7.1049746121653101E-2); 1420 nM in the assay with AKT3; 2280 nM with CAMK4 (CATDS: 6.2704005161184906E-2); 1850 nM in the assay with CSNK1A1. The potency estimated from few doses was 1730 nM with MAP2K1 (CATDS: 7.1306793514003305E-2); 1610 nM in the assay with MAP2K2 (CATDS: 7.3872380173305399E-2); 2160 nM with MAPK9; 1330 nM in the assay on NQO1 (CATDS: 8.1829364824624801E-2); 1500 nM in the assay on PIM2; 1810 nM in the assay on PYGL. Besides, the figures for the potency estimated from few doses in the assay with RIOK2 (CATDS: 6.63813283152343E-2) and in the assay on SMC4 were 2010 nM and 2160 nM, respectively.

`COc1ccc(CNC(=O)c2ccc(-c3cc(-c4nnc(C)o4)ccc3C)cc2)cc1` [GW701032X]: the potency estimated from few doses with ADCK3 (CATDS: 0.40395097893739401) is 731 nM; in the assay with ATM (CATDS: 0.655973384718888), 260 nM.

In the case of `CCOc1ccc2c(-c3ccnc(Nc4cccc(C(F)(F)F)c4)n3)cnn2n1` [GW811761X], the potency estimated from few doses was 1140 nM in the assay with ADCK1; 257 nM with ATM (CATDS: 0.154535696206207); 2020 nM in the assay on CDC42BPG; 644 nM with CDKL5 (CATDS: 0.103192047261391); 667 nM with CLK1; 49.8 nM with CLK2. In addition, the figures for the potency estimated from few doses in the assay on CLK4, in the assay on PIK3CD and with PRKAG2 were 438 nM, 220 nM and 1760 nM, respectively.

Take `Cc1nc(-c2ccccc2)n2nc(NCCCN3CCOCC3)ncc12` [GW874091X]: the potency estimated from few doses with ADCK3 (CATDS: 9.8029447870553399E-2) was 915 nM; with AKT2 (CATDS: 6.9315360856789104E-2), 1850 nM; in the assay on ATM (CATDS: 0.21297510466852801), 287 nM; in the assay with CAMK4 (CATDS: 7.7064865846565897E-2), 1460 nM; in the assay with CDK6 it was 1550 nM; in the assay with CDKL5 (CATDS: 9.7869696626463096E-2) it was 917 nM. Further, the potency estimated from few doses in the assay with CSNK1E is 2210 nM; in the assay on CSNK2A1;CSNK2A3, 2450 nM; with MAP2K1 (CATDS: 6.2459835665012599E-2) it was 2410 nM; in the assay on MAP2K2 (CATDS: 6.9306858675437497E-2), 1850 nM; in the assay with NNT, 1560 nM; in the assay on NQO1 (CATDS: 8.3466895844620997E-2), 1240 nM. The potency estimated from few doses in the assay on RIOK2 (CATDS: 6.3640535742752496E-2) was 2290 nM.

Values taken from article PMC11062922 (Nature Chemical Biology, 2023).
